Most compounds without a hit are left out; they make up all but 1.6% or so of the library.
KCNQ2 enhance = potentiators of rat KCNQ2 potassium channel. CHO-K1 KCNQ2, FluxOR thallium flux fluorescence; stronger effect = higher value. O88943. AID 2239. B-score at 10 µM. actives 0.54% (n = 310,000);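 active = fluorescence ratio B-score at least 3 SD of library B-scores, with initial fluorescence B-score within 3 of them, cut at about 5.3 in these data; same plate scores as AID 2156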;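 also: B-score of peak minus minimum over baseline fluorescence ratio after K+ and Tl+ stimulus; positive B-score means potentiation of KCNQ2 with more thallium influx and brighter signal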
Target sequence (O88943 whole entry, looked up): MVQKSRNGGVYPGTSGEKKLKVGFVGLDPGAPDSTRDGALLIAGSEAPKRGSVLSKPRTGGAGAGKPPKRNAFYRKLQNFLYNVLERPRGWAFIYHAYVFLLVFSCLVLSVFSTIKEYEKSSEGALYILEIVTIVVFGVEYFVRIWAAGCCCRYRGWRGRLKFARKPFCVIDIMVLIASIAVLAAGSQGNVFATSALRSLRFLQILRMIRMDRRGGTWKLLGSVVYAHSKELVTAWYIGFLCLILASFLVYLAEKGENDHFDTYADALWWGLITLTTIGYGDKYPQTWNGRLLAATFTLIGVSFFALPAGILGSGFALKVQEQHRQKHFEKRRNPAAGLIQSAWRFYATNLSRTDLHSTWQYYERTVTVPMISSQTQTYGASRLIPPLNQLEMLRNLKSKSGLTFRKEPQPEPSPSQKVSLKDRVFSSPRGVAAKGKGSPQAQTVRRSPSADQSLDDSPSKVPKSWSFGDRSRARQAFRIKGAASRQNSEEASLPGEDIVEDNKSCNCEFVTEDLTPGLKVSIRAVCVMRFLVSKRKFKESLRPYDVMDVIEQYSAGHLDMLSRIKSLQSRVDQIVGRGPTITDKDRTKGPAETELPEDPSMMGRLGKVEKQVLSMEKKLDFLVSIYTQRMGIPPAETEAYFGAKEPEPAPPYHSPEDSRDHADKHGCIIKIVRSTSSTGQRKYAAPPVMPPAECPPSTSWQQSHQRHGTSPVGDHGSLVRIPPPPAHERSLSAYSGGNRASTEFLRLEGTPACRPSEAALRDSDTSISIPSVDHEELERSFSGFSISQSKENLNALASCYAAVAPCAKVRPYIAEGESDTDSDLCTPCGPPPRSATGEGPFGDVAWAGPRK
KCNQ2 inh = KCNQ2 (rat) channel inhibition; CHO-K1 KCNQ2, FluxOR thallium flux, 20 min; stronger effect = lower value; B-score at 10 µM; actives 1.1% (n = 310,000);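 active = fluorescence ratio B-score at most minus 3 library SDs, with starting brightness B-score within 2 library SDs, cut at about -5.5 in these data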
Hits are given with their value; i = inactive; nt = no result given.

SMILES	KCNQ2 enhance	KCNQ2 inh
COc1ccc(-c2nn(CCC#N)cc2C(=O)Nc2ccc(C(C)=O)cc2)cc1[N+](=O)[O-]	i	i
Cc1cccc(C(=O)NC(Oc2ccccc2)C(Cl)(Cl)Cl)c1 (stereo not given)	i	-5.67
O=C(COc1ccc(Br)cc1)N1CCN(Cc2c[nH]c3ccccc23)CC1	i	-5.82
CC(C)CCN1CCN(Cc2c(F)cccc2Cl)CC1CCO (stereo not given)	nt	i
O=C(Nc1cccnc1)c1c(O)c2c(n(Cc3ccccc3)c1=O)CCCC2	i	-5.82
CCCCn1c(=O)c(C(=O)NCc2ccccc2Cl)c(O)c2ccccc21	nt	i
O=C(CN1CCCC1)Nc1ccc(Cl)cc1C(=O)c1ccccc1	i	i
CC(C)c1ccc(-n2c(O)c(C=NC(CCS(C)=O)C(=O)O)c(=O)[nH]c2=S)cc1 (stereo not given)	i	i
C=CCn1c(O)c(C(C)=NCCCN(C)C)c(=O)[nH]c1=O	i	i
O=c1c2ccccc2nc(CNCc2ccco2)n1-c1ccc(F)cc1	nt	i
COc1cc2c(cc1O)CC1c3c(cc(O)c(OC)c3-2)CCN1C (stereo not given)	nt	i
COc1cc2c(cc1/C=C/[N+](=O)[O-])OCO2	i	-7.82
CCCCNC(=O)c1c(N)n(CCCOC)c2nc3ccccc3nc12	i	-8.49
Cc1ccccc1N1CCN(C2CCCN(C(=O)COc3ccccc3)C2)CC1 (stereo not given)	nt	i
N=c1sccn1Cc1ccc(Cl)cc1Cl	i	i
O=C(O)c1ccc(-[n+]2c(-c3ccccc3)cc(-c3ccccc3)cc2-c2ccccc2)cc1	i	i
Cc1ccc(S(=O)(=O)N(C)C/N=C(\N)N[N+](=O)[O-])cc1	i	i
O=C(c1cccs1)c1cn(Cc2ccccc2Cl)c2ccccc12	i	-7.33
O=P(NC(c1ccccc1)c1ccccc1)(Oc1ccccc1)Oc1ccccc1	i	-5.86
COc1ccc(NC(=O)c2cn(CCC#N)nc2-c2ccc(OC)c(OC)c2)cc1	nt	i
CC(=O)Nc1ccccc1C(=O)OCc1cccc(F)c1	nt	i
COCCCn1c(N)c(C(=O)OCCOC)c2nc3ccccc3nc21	i	i
CCOc1ccccc1-n1c(O)c(C=NCCCn2ccnc2)c(=O)[nH]c1=O	i	i
N#Cc1ccc(NC(=O)CN2CCCCCC2)cc1Cl	nt	i
Clc1ccc(CSC(Cn2ccnc2)c2ccc(Cl)cc2Cl)cc1 (stereo not given)	nt	i
SMILES	KCNQ2 enhance	KCNQ2 inh
COc1ccccc1N1CCN(C2CCCN(C(=O)COc3ccccc3Cl)C2)CC1 (stereo not given)	nt	i
O=C(CCC(=O)N1CCC2(CC1)OCCO2)Nc1nnc(C2CCCCC2)s1	nt	i
COC(=O)C1=C(c2cccc(OC)c2OC)C[C@@H]2CC[C@H]1N2C(=O)NCc1ccccc1	nt	i
O=C(CCN1CCCCC1)Nc1ccc(Cl)cc1C(=O)c1ccccc1	i	-5.64
Cc1ccc2c(c1)cc1c(=O)n(CC(=O)N3CCC4(CC3)OCCO4)nc(C)n12	nt	i
COc1ccc(OC)c(NP(=O)(Oc2ccccc2)Oc2ccccc2)c1	i	i
COc1ccc(OC)c(NP(=O)(Oc2ccc(Cl)cc2)Oc2ccc(Cl)cc2)c1	i	-6.14
CCCc1cc(=O)oc2cc(OCC(=O)N3CCC(C(=O)O)(c4ccccc4)CC3)ccc12	i	i
CC(=O)O[C@]1(C)C(=O)OC/C2=C/CN(C)CCC(OC(=O)[C@@](O)(C(C)O)C[C@H]1C)C2=O (stereo not given in full)	i	i
O=C(COc1ccc(Br)cc1)N1CCN(C2CCCC2)CC1	nt	i
O=S(=O)(c1ccccc1)N1CCN2CCCC2C1 (stereo not given)	nt	i
COC(=O)[C@@H](N)CCCN=C(N)N[N+](=O)[O-]	i	-6.4
CC(=O)Nc1ccccc1C(=O)OCc1ccc(C(=O)c2ccccc2)cc1	i	-6.48
Cc1c2cnn(CC(=O)N3CCC4(CC3)OCCO4)c(=O)c2c(C)n1Cc1ccccc1	nt	i
O=P(O)(Oc1ccccc1)OC(c1ccccc1)C(F)(F)F (stereo not given)	i	i
COc1cccc(OP(=O)(Nc2ccccc2)Oc2cccc(OC)c2)c1	i	-7.07
CCc1c(C)nc(N)nc1N1N=C1SCC#N	i	i
CCc1c(C)nc(N)nc1N1N=C1SCC(=O)OC	9.62	i
C[C@H](NC(=O)N1C[C@H]2C[C@@H](C1)c1cccc(=O)n1C2)C(=O)Nc1cccc(F)c1	i	i
CC(C)N1OC2CC1c1nc3ccccc3n1C2 (stereo not given)	i	i
COc1cccc(CNCCc2ccccc2)c1OC	i	i
C#CC[N+]1(C)C2CCC1CC(O)C2 (stereo not given)	i	i
Cc1nc2ccccc2c(=O)n1-c1ccccc1[N+](=O)[O-]	i	i
O=C(C[N+]12CCN(CC1)CC2)NCCc1ccc(Cl)cc1Cl	nt	i
CCOP(=O)(OCC)C(NC(=O)c1cccc(C)c1)C(Cl)(Cl)Cl (stereo not given)	i	i
SMILES	KCNQ2 enhance	KCNQ2 inh
O=C1NC(=O)C(=Cc2coc3ccc(O)cc3c2=O)C(=O)N1	i	-5.81
COc1ccc(NC(c2ccccc2F)P(=O)(Oc2ccccc2)Oc2ccccc2)cc1 (stereo not given)	nt	i
CCOC(=O)C1(c2ccccc2)CCN(CCC(C#N)(c2ccccc2)c2ccccc2)CC1	i	-6.85
Clc1ccc(COC(Cn2ccnc2)c2ccc(Cl)cc2Cl)cc1 (stereo not given)	i	-8.31
CCOP(=O)(OCC)C(O)c1ccc(N(C)C)cc1 (stereo not given)	nt	i
CCS(=O)(=O)NCc1nnc2n1-c1ccc(Br)cc1C(c1ccccc1Cl)=NC2	nt	i
COc1ccccc1NC1(C#N)CCCCC1	nt	i
N#Cc1ccccc1Cn1cc(C(=O)c2cccs2)c2ccccc21	nt	i
Cc1cc(O)c2c3c(c(=O)oc2c1)CCC(C)C3 (stereo not given)	nt	i
CCCN1CCc2cccc3c2[C@H]1Cc1ccc(O)c(O)c1-3	i	-6.03
O=C(Cn1ncc2c3ccccc3n(Cc3ccc(F)cc3)c2c1=O)N1CCC2(CC1)OCCO2	19.4	i
Cc1nc2ccccc2c(=O)n1-c1ccc(Br)cc1[N+](=O)[O-]	7.41	i
Nc1ccccc1-[n+]1c(-c2ccccc2)cc(-c2ccccc2)cc1-c1ccccc1	i	-6.47
CSc1ccc(CN2CCN(Cc3ccccc3Cl)CC2)cc1	i	-6.59
Cc1cc(O)c2c(c1)OC(C)(C)C1=C2CC(C)CC1 (stereo not given)	i	-7.33
Clc1ccc(CO/N=C(\Cn2ccnc2)c2ccc(Cl)cc2Cl)c(Cl)c1	i	-6.05
Cc1ccc(OCC(=O)N2CCN(C3CCC(c4ccccc4)CC3)CC2)cc1 (stereo not given)	i	-6.25
CCCCNC(=O)NC(C(N)=O)P(=O)(OCC)OCC (stereo not given)	i	i
O=C1CN(O)C(c2ccccc2)=c2cc(Cl)ccc2=N1	nt	i
COC(=O)C1=C(c2cccc(OC)c2OC)C[C@@H]2CC[C@H]1N2C(=O)NCc1cccc2ccccc12	i	-6.83
CN1C(=O)C(=Cc2coc3ccccc3c2=O)C(=O)N(C)C1=O	nt	i
Clc1ccc(N2CC2c2ccncc2)cc1 (stereo not given)	nt	i
c1ccc2c(CN3CCCCC3)c[nH]c2c1	nt	i
CCOC(=O)C1(c2ccccc2)CCN(CC(=O)Nc2ccc(C)cc2)CC1	nt	i
C[C@]12C=CC(=O)C=C1CC[C@@H]1C2CC[C@]2(C)OC(=O)CCC12 (stereo not given in full)	i	i
O=C(c1ccc(F)cc1)C(Cc1ccccc1)N1CCCCC1 (stereo not given)	i	i

Source: PubChem
